# Assay results published in PubChem BioAssay.
# Experiments:
# [1] = tested on: Human papillomavirus type 1a protein E7 (residues 44-93); assay: HPV1a E7 fragment binders on microarrays, primary screen, biochemical, small-molecule microarray, residues 44-93, 635 nm fluorescence (AID 1108); conditions: small-molecule microarray binding, fluorescence 635 nm; higher = more signal;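 further: E7 fragment applied at 1 µg/mL in TBST for 1 h at 4 C; score combines spot fluorescence with its signal to noise ratio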
# [2] = modulators of HCV replicon luciferase signal, primary screen, HCV replication inhibitor project, Huh7 cells, luciferase reporter (AID 1109); conditions: 48 h, higher = more signal;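 further: huh7 hepatoma cells harbouring a luciferase neomycin HCV replicon reporter; luciferase luminescence as measure of HCV replicon replication; test concentration not given here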
# [3] = target: Left-right determination factor 2 (Homo sapiens) (UniProt O00292); assay: LEFTY2 binders on small-molecule microarrays, primary screen, biochemical, small-molecule microarray, 635 nm fluorescence scan (AID 1110); conditions: LEFTY2 binding, higher = more signal
# [4] = target: Calmodulin-1 (Homo sapiens) (UniProt P0DP23); assay: CALM1 binders on microarrays, EGTA buffer, profiling panel, biochemical, small-molecule microarray, Cy5-labelled CALM1 (AID 1111); conditions: Cy5-CALM1 binding fluorescence, higher = more signal;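 further: labelled calmodulin applied in Tris saline Tween buffer holding calcium plus EGTA and DTT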
# [5] = target: Calmodulin-1 (Homo sapiens) (UniProt P0DP23); assay: calcium-bound CALM1 binders on microarrays, profiling panel, artefact control for SMM control-protein annotation, biochemical, small-molecule microarray, Cy5-labelled CALM1, plus calcium (AID 1112); conditions: Cy5-CALM1 binding fluorescence, higher = more signal;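 further: score merges spot fluorescence with signal to noise from triplicate slides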
# [6] = small-molecule microarray binders of probe aWnt5a, primary screen, biochemical, biotinylated probe, 635/667 nm fluorescence (AID 1113); conditions: higher = more signal;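 further: score merges 667 nm fluorescence intensity with signal-to-noise per printed feature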
# [7] = small-molecule microarray binders of probe aShh, primary screen, biochemical, biotinylated probe, 635/667 nm fluorescence (AID 1114); conditions: higher = more signal;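 further: probe is biotin-labelled aShh protein from a stem cell growth factor screen; measures binding of labelled protein to compounds printed on the slide; score merges feature fluorescence at 667 nm with signal-to-noise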
# [8] = small-molecule microarray binders of probe aNog, primary screen, biochemical, biotinylated probe, 635/667 nm fluorescence (AID 1115); conditions: higher = more signal;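 further: probe is biotinylated aNog protein used at 0.15 µg/mL for 1 h at 4 C; z-score combines 667 nm fluorescence of each spot with its signal to noise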
# [9] = target: Torsin-1A-interacting protein 1 (Homo sapiens) (UniProt Q5JTV8); assay: LAP1 binders from COS7 cell lysate, primary screen, small-molecule microarray, 635/667 nm fluorescence (AID 1116); conditions: COS7-hLAP1 lysate binding, 635 nm fluorescence, higher = more signal
# [10] = target: Alpha-bungarotoxin (Bungarus multicinctus) (UniProt P60615); assay: alpha-bungarotoxin binders on microarray, profiling panel, artefact control for SMM control protein annotation, biochemical, small-molecule microarray, Alexa647 label, 635/667 nm fluorescence (AID 1117); conditions: alpha-BTX-A647 binding fluorescence, higher = more signal
# Sequence of Alpha-bungarotoxin (Bungarus multicinctus) (P60615 whole entry, looked up): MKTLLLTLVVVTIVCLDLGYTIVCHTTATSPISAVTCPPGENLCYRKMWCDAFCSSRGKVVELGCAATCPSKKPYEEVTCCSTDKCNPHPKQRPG
# Sequence of Left-right determination factor 2 (Homo sapiens) (O00292 whole entry, looked up): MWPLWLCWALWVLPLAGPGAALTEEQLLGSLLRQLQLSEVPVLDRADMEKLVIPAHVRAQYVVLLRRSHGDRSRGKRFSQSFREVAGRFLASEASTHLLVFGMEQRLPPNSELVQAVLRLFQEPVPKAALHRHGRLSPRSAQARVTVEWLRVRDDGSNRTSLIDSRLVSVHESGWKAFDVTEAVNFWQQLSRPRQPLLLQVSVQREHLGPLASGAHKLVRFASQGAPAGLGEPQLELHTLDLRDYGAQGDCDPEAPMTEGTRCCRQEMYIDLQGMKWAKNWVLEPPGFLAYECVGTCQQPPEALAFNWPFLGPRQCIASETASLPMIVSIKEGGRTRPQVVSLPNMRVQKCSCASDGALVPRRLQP
# Sequence of Torsin-1A-interacting protein 1 (Homo sapiens) (Q5JTV8 whole entry, looked up): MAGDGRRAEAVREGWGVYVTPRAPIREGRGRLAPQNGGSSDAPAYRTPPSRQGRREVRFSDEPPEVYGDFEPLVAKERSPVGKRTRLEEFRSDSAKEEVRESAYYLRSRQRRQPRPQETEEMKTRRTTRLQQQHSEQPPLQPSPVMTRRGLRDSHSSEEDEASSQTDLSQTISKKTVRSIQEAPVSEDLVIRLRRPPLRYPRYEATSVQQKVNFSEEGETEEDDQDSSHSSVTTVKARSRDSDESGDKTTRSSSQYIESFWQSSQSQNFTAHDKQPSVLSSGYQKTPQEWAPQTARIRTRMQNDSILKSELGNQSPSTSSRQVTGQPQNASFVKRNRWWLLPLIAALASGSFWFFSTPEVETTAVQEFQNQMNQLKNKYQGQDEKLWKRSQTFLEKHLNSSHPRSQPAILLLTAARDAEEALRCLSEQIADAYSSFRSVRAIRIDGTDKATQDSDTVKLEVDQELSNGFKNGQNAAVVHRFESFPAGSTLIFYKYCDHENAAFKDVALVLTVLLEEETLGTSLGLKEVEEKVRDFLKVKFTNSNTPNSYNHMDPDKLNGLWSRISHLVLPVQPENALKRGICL
structure (smiles),measurement,setting,value
CC1CC/C=C\[C@H]2OC34C=CCN(C(C)(C)C)C(=O)[C@H]3N(C(CO)C(C)C)C(=O)[C@@H]4C2C(=O)O1 (stereo not given in full),composite z-score,[1],-1.26
same,z-score,[2],0.434
same,composite z-score,[3],0.272
same,composite z-score,[4],-0.745
same,composite z-score,[5],-0.554
same,composite z-score,[6],-0.0882
same,composite z-score,[7],0.0469
same,composite z-score,[8],-0.316
same,composite z-score,[9],0.952
same,composite z-score,[10],-0.62
NCCCCCNC(=O)[C@H]1C[C@H]2C(=O)N[C@@H](Cc3ccccc3)C(=O)N2[C@H]1c1ccc(O)cc1,composite z-score,[1],1.05
same,z-score,[2],0.0505
same,composite z-score,[3],0.202
same,composite z-score,[4],2.24
same,composite z-score,[5],1.14
same,composite z-score,[6],0.183
same,composite z-score,[7],0.596
same,composite z-score,[8],0.859
same,composite z-score,[9],0.456
same,composite z-score,[10],0.949
Cc1ccc(S[C@]2(C(=O)NCC(C)C)CC(=O)N(C3Cc4ccccc4C3)[C@@H]2c2ccc(CO)cc2I)cc1,composite z-score,[1],-0.117
same,z-score,[2],-1.33
same,composite z-score,[3],-1.2
same,composite z-score,[4],-0.257
same,composite z-score,[5],0.27
same,composite z-score,[6],-0.125
same,composite z-score,[7],-0.368
same,composite z-score,[8],0.0862
same,composite z-score,[9],0.273
same,composite z-score,[10],-0.324
Nc1cc(Br)ccc1C(=O)O,composite z-score,[1],-0.0633
same,z-score,[2],-0.518
same,composite z-score,[3],0.285
same,composite z-score,[4],0.955
same,composite z-score,[5],0.885
same,composite z-score,[6],-0.0045
same,composite z-score,[7],-0.0626
same,composite z-score,[8],0.0558
same,composite z-score,[9],0.0546
same,composite z-score,[10],1.39
CC(C)C(=C=CC[C@@H](O)c1cccc(OCCO)c1)C[C@@H](O)c1ccccn1,composite z-score,[1],0.0406
same,z-score,[2],-0.658
same,composite z-score,[3],-0.315
same,composite z-score,[4],-0.303
same,composite z-score,[5],-0.207
same,composite z-score,[6],-0.152
same,composite z-score,[7],-0.154
same,composite z-score,[8],-0.104
same,composite z-score,[9],1.63
same,composite z-score,[10],-0.142
CCOC(=O)C[C@H]1[C@H](OC(=O)c2ccc(C(=O)c3ccccc3)cc2)[C@@H](NC(=O)CC(C)C)c2cc(OCCCO)ccc2N1C(=O)Cc1ccc(OC)cc1,composite z-score,[1],1.1
same,z-score,[2],-2.05
same,composite z-score,[3],0.142
same,composite z-score,[4],1.19
same,composite z-score,[5],0.263
same,composite z-score,[6],-0.0852
same,composite z-score,[7],-0.238
same,composite z-score,[8],0.0437
same,composite z-score,[9],0.812
same,composite z-score,[10],0.118
COc1ccc([Si](C)(C)[C@@H]2[C@@H](CCn3cc([C@H](O)c4ccccc4)nn3)O[C@]3(C(=O)N(c4ccccc4)c4ccccc43)[C@H]2C)cc1,composite z-score,[1],-0.0404
same,z-score,[2],-3.76
same,composite z-score,[3],-0.184
same,composite z-score,[4],0.052
same,composite z-score,[5],-0.336
same,composite z-score,[6],-0.096
same,composite z-score,[7],0.413
same,composite z-score,[8],0.383
same,composite z-score,[9],0.0664
same,composite z-score,[10],0.351
COC(=O)[C@@]1(Cc2ccccc2CN=[N+]=[N-])N=C(c2ccc(OCCCO)cc2)O[C@H]1c1ccccc1,composite z-score,[1],0.155
same,z-score,[2],-3.09
same,composite z-score,[3],-0.59
same,composite z-score,[4],-0.426
same,composite z-score,[5],0.161
same,composite z-score,[6],0.0101
same,composite z-score,[7],-0.0375
same,composite z-score,[8],1.48
same,composite z-score,[9],1.42
same,composite z-score,[10],0.779
CCOC(=O)C1=CCC(c2ccco2)N(S(=O)(=O)c2ccc(C)cc2)C1 (stereo not given),composite z-score,[1],1.36
same,z-score,[2],-2.3
same,composite z-score,[3],0.297
same,composite z-score,[4],0.921
same,composite z-score,[5],0.0331
same,composite z-score,[6],0.0279
same,composite z-score,[7],0.0048
same,composite z-score,[8],-0.423
same,composite z-score,[9],0.761
same,composite z-score,[10],0.818
C[C@@H]1ON(c2ccc(I)cc2)[C@H](c2ccc(OC(=O)OC(C)(C)C)cc2)[C@H]1C(=O)N1C(=O)OC[C@H]1Cc1ccccc1,composite z-score,[1],1.15
same,z-score,[2],-1.12
same,composite z-score,[3],0.628
same,composite z-score,[4],0.501
same,composite z-score,[5],-0.502
same,composite z-score,[6],-0.241
same,composite z-score,[7],-0.0431
same,composite z-score,[8],-0.321
same,composite z-score,[9],0.362
same,composite z-score,[10],0.943
COCCCNC(=O)[C@@]1(c2ccc([N+](=O)[O-])cc2)CC(=O)N(CC23CC4CC(CC(C4)C2)C3)[C@@H]1c1ccc(CO)cc1I,composite z-score,[1],0.952
same,z-score,[2],-3.15
same,composite z-score,[3],-0.381
same,composite z-score,[4],0.425
same,composite z-score,[5],0.729
same,composite z-score,[6],-0.104
same,composite z-score,[7],0.337
same,composite z-score,[8],0.536
same,composite z-score,[9],0.157
same,composite z-score,[10],1.22
COCCCNC(=O)[C@@]1(Sc2ccc(C)cc2)CC(=O)N(C(C)C)[C@@H]1c1ccc(CO)cc1I,composite z-score,[1],1.27
same,z-score,[2],-3.44
same,composite z-score,[3],-0.327
same,composite z-score,[4],-0.0081
same,composite z-score,[5],-0.0868
same,composite z-score,[6],-0.096
same,composite z-score,[7],-0.291
same,composite z-score,[8],-0.289
same,composite z-score,[9],0.722
same,composite z-score,[10],0.487
C=CCC(OC(C)=O)[C@@H]1[C@@H](N(Cc2ccc(-c3cccc(C(F)(F)F)c3)o2)C(=O)c2ccc(C)cc2)c2cc(OCCCO)ccc2N1C(=O)Cc1ccc(OC)cc1 (stereo not given in full),composite z-score,[1],-0.918
same,z-score,[2],-0.466
same,composite z-score,[3],-0.115
same,composite z-score,[4],-0.697
same,composite z-score,[5],-1.06
same,composite z-score,[6],0.0327
same,composite z-score,[7],-0.439
same,composite z-score,[8],-0.565
same,composite z-score,[9],0.163
same,composite z-score,[10],-0.056
O=C1N[C@@H](Cc2ccccc2)C(=O)N2[C@@H]1C[C@@H](C(=O)O)[C@H]2c1ccc(O)cc1,composite z-score,[1],0.436
same,z-score,[2],2.57
same,composite z-score,[3],0.572
same,composite z-score,[4],0.58
same,composite z-score,[5],-0.661
same,composite z-score,[6],0.0718
same,composite z-score,[7],0.0711
same,composite z-score,[8],-0.0382
same,composite z-score,[9],0.466
same,composite z-score,[10],0.431
COc1ccc(CCNC(=O)[C@@]2(Cc3ccccc3I)c3ccccc3C(=O)N(Cc3ccccc3Cl)[C@H]2c2ccc(CO)cc2)cc1,composite z-score,[1],-0.542
same,z-score,[2],-2.44
same,composite z-score,[3],-0.818
same,composite z-score,[4],0.331
same,composite z-score,[5],0.354
same,composite z-score,[6],0.0718
same,composite z-score,[7],0.235
same,composite z-score,[8],0.371
same,composite z-score,[9],0.589
same,composite z-score,[10],-0.0759
[N-]=[N+]=NCc1ccccc1C[C@@]1(C(=O)N2CCCCC2)N=C(c2ccc(OCCCO)cc2)O[C@@H]1c1ccccc1CN=[N+]=[N-],composite z-score,[1],0.905
same,z-score,[2],-2.73
same,composite z-score,[3],-0.133
same,composite z-score,[4],2.02
same,composite z-score,[5],1.37
same,composite z-score,[6],-0.101
same,composite z-score,[7],-0.0626
same,composite z-score,[8],1.31
same,composite z-score,[9],1.01
same,composite z-score,[10],1.5
CN(C)CCCNC(=O)[C@@H]1c2ccccc2C(=O)N(C2CCCCC2)[C@H]1c1ccc(CO)cc1,composite z-score,[1],1.44
same,z-score,[2],-2.43
same,composite z-score,[3],1.17
same,composite z-score,[4],1.41
same,composite z-score,[5],-0.179
same,composite z-score,[6],-0.0459
same,composite z-score,[7],0.191
same,composite z-score,[8],-0.312
same,composite z-score,[9],0.87
same,composite z-score,[10],0.233
C[C@]1(C(=O)O)c2ccccc2C(=O)N(Cc2ccc(OC(F)(F)F)cc2)[C@H]1c1ccc(CO)cc1,composite z-score,[1],-0.829
same,z-score,[2],-0.102
same,composite z-score,[3],-0.618
same,composite z-score,[4],1.03
same,composite z-score,[5],0.714
same,composite z-score,[6],-0.129
same,composite z-score,[7],0.147
same,composite z-score,[8],0.265
same,composite z-score,[9],0.703
same,composite z-score,[10],1.56
